PubChem BioAssay AID492948 (National Center for Advancing Translational Sciences (NCATS), 2010)
Inconclusive results are not listed. A number with no mark means an inactive call. Active and inactive are the calls of the source. Calls follow the shape of the dose curve; as a rule, active = well fitted activation curve with a large enough effect; inconclusive = small, poorly fitted or top-dose-only effect; inactive = no such curve, though single readings can be large or run the other way.
Potency is read from the fitted curve at half-maximal effect.

Assay: qHTS Assay for Agonists of the Relaxin Receptor RXFP1: V1B Hit Validation;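 also: counter-screen in HEK293 cells expressing V1B rather than RXFP1 for selectivity; nearly all actives have a fitted effect of over 65% in size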;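 as to activation: cAMP accumulation with PDE4 inhibitor Ro 20-1724 present during compound exposure; 0% = buffer alone basal and 100% = 29 nM porcine relaxin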
Settings: HEK293 V1B cells, cAMP TR-FRET, 30 min; series mostly up to 115 µM; activation: at the top concentration
Outline: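 HEK293 cells expressing V1B, 2000/well, treated 30 min at 37C with compound plus PDE4 inhibitor Ro 20174; cAMP by HTRF TR-FRET (665/615 nm). Normalized to buffer and 29 nM porcine relaxin; EC50 from Hill fit.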
In the case of `CCCn1c(SCC(=O)Nc2ccc(NC(C)=O)cc2)nc2c1c(=O)n(C)c(=O)n2C`, the Potency is reported as 38.9 µM (active).
In the case of `CCN(CC)S(=O)(=O)c1ccc(N2CCOCC2)c(NC(=O)c2cccc(C#N)c2)c1`, the Potency is reported as 47.3 µM (active).
For `Brc1ccc2ncnc(NCc3cccnc3)c2c1`, the Potency was 38.9 µM (active).
In the case of `Cn1c2ccccc2c2nnc(SCC(=O)Nc3cccc(C(=O)O)c3)nc21`, the Potency is reported as 21.9 µM (active).
For `O=C(Nc1ccccc1C(=O)Nc1ccccc1)c1ccco1`, the “activation” value was 1.83% [at 127 µM].
In the case of `CC1(C)Cc2c(sc3c2c2ncnn2c2nnc(SCC(=O)NCc4ccco4)n32)CO1`, the Potency is reported as 6.91 µM (active).
For `NC(=O)c1ccccc1NC(=O)CC12CC3CC(CC(C3)C1)C2`, the “activation” value was 1.11% [at 127 µM].
In the case of `Cc1cccn2c(=O)c(/C=C3\SC(=S)NC3=O)c(NCCCN3CCOCC3)nc12`, the Potency is reported as 4.35 µM (active).
With `O=C(Oc1ccccc1)Oc1ccc2c(c1)oc(=O)c1ccccc12` the Potency was 21.8 µM (active).
With `Cc1cc(C)n2nc(C(=O)Nc3ccc4c(c3)OCCO4)nc2n1` the Potency was 6.15 µM (active).
For `S=c1nc[nH]c2c1[nH]c1ccccc12`, the Potency was 6.9 µM (active).
With `CC[n+]1ccc(/C=C/c2ccc(N(C)C)cc2)c2ccccc21` the “activation” value was -21.1%.
With `O=C(O)c1cc(-c2ccc(Br)s2)nc2ccccc12` the Potency was 3.46 µM (active).
With `N#CCCSc1ncnc2c1oc1ccccc12` the Potency was 19.4 µM (active).
In the case of `CCOC(=O)C1CCN(C(=O)c2cc3c(=O)n4ccccc4nc3s2)CC1`, the Potency is reported as 43.6 µM (active).
With `O=C(Nc1ccccc1C(=O)Nc1ccc(F)cc1)c1ccco1` the “activation” value was 3.36% [at 127 µM].
For `Cc1ccnc(NS(=O)(=O)c2ccc(N3C(=O)c4ccccc4C3=O)cc2)n1`, the Potency was 14.9 µM (active).
In the case of `Nc1ncnc2c1ncn2[C@@H]1O[C@H](COS(=O)(=O)O)[C@@H](O)[C@H]1O`, the Potency is reported as 6.9 µM (active).
For `O=C(O)c1ccc(N2C(=O)c3cccc4c(C(=O)O)ccc(c34)C2=O)cc1`, the Potency was 47.3 µM (active).
With `O=c1c2ccccc2cnn1Cc1n[nH]c(=S)n1-c1ccc(F)c(Cl)c1` the Potency was 21.9 µM (active).
In the case of `O=C(Nc1ccccc1C(=O)N1CCN(c2ccccc2)CC1)c1ccco1`, the “activation” value is reported as -5.2% [at 127 µM].
With `COCCNC(=O)NC(=O)COC(=O)C12CC3CC(CC(NC(C)=O)(C3)C1)C2` the “activation” value was 5% [at 44.9 µM].
For `O=C(Nc1ccccc1C(=O)Nc1ccccc1C(=O)NCc1ccco1)c1ccco1`, the Potency was “inactive”.
With `C[C@H](Cc1ccccc1)Nc1ncnc2c1ncn2[C@@H]1O[C@H](CO)[C@@H](O)[C@H]1O` the Potency was 21.9 µM (active).
For `O=S(=O)(Nc1ccccc1C(F)(F)F)c1ccc(-c2ccccn2)s1`, the Potency was 21.9 µM (active).
With `CC(=O)Nc1ccc(S(=O)(=O)NCc2cc(=O)n(C)c(=O)n2C)cc1` the Potency was 30.9 µM (active).
In the case of `COc1ccc(Nc2ncc(C#N)c(N)n2)c(OC)c1`, the “activation” value is reported as -2.08%.
With `Cc1cc(C(=O)OCC(=O)c2ccc(Br)s2)no1` the Potency was 21.8 µM (active).
In the case of `CCC(=O)Nc1ccc(-n2nnnc2SCC(=O)NNC(=O)c2ccco2)cc1`, the “activation” value is reported as 1.43%.
With `O=C(Nc1cc(S(=O)(=O)N2CCOCC2)ccc1N1CCOCC1)c1cn2ccccc2n1` the Potency was 30.9 µM (active).
In the case of `Cn1c(N)c(C(=O)CSc2nn(-c3ccc(F)cc3)c(=S)s2)c(=O)n(C)c1=O`, the Potency is reported as 19.4 µM (active).
With `O=C(Nc1ccccc1)c1ccccc1NC(=O)C1CCCCC1` the “activation” value was -0.678% [at 127 µM].
With `Cc1ccc(C(=O)Nc2cccc(C(F)(F)F)c2)cc1NC(=O)c1cnnc2ccccc12` the “activation” value was 4.89%.
For `CCN(CC)S(=O)(=O)c1ccc(N2CCOCC2)c(NC(=O)c2cc([N+](=O)[O-])ccc2Cl)c1`, the “activation” value was 9.17%.
For `O=C(Nc1ccccc1C(=O)NCc1ccco1)c1ccccc1`, the “activation” value was 5.63% [at 127 µM].
With `O=C(Nc1ccccc1C(=O)NCCc1ccc(O)cc1)c1ccco1` the “activation” value was 3.88% [at 127 µM].
In the case of `O=S(=O)(c1cccc(-c2cn3cccnc3n2)c1)N1CCOCC1`, the Potency is reported as 19.5 µM (active).
